Common to all, as to design: scale not given: direction of the effect not stated beside the values
In test [1] the target is Protein translocase subunit SecA (Escherichia coli (strain K12)) (UniProt P10408). The test can be described thus: Assay to Identify E. coli SecA ATPase Inhibitors. In kind it is functional. The conditions noted are these: 30 µM.
Test [2] concerns the target T1, Ubiquitin-activating enzyme e1, putative (Leishmania donovani (strain BPK282A1)) (UniProt E9BSI1).
T1 sequence (whole entry): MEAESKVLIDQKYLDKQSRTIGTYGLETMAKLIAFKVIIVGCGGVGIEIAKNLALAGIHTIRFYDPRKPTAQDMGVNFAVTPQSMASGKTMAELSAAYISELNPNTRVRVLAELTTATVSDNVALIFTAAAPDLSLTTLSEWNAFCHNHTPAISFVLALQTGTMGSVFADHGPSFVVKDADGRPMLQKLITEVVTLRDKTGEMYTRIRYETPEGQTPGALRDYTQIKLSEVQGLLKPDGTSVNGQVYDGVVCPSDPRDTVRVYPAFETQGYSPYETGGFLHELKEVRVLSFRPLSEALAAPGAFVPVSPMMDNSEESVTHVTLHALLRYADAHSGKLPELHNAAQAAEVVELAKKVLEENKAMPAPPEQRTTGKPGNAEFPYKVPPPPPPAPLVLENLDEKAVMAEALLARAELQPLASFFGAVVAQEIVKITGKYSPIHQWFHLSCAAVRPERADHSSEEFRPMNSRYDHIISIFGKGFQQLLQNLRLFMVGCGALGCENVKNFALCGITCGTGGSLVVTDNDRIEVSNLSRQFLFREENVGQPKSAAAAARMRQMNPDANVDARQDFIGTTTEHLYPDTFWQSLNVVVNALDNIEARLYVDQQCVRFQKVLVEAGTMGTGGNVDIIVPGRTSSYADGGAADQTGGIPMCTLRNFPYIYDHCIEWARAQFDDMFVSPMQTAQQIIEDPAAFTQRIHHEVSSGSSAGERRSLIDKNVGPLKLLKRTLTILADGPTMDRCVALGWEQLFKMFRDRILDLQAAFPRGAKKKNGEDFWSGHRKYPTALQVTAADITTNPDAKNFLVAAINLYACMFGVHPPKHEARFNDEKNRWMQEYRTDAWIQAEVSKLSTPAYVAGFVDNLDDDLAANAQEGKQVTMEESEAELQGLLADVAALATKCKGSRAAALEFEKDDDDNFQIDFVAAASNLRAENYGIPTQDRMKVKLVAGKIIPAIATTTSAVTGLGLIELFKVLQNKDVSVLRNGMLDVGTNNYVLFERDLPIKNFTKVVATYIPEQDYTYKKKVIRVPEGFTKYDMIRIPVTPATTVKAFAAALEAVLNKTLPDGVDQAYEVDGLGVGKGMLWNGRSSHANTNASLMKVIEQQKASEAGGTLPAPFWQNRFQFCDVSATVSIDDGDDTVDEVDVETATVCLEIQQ
The experiment in a line: Leishmania donovani Ubiquitin Activating Enzyme (LdE1). In kind it is functional. The settings on record: 30 µM.

Test [3] addresses T2, Aspartate--tRNA(Asp/Asn) ligase (Mycobacterium tuberculosis (strain ATCC 25618 / H37Rv)) (UniProt P9WFW3).
T2 sequence (whole entry): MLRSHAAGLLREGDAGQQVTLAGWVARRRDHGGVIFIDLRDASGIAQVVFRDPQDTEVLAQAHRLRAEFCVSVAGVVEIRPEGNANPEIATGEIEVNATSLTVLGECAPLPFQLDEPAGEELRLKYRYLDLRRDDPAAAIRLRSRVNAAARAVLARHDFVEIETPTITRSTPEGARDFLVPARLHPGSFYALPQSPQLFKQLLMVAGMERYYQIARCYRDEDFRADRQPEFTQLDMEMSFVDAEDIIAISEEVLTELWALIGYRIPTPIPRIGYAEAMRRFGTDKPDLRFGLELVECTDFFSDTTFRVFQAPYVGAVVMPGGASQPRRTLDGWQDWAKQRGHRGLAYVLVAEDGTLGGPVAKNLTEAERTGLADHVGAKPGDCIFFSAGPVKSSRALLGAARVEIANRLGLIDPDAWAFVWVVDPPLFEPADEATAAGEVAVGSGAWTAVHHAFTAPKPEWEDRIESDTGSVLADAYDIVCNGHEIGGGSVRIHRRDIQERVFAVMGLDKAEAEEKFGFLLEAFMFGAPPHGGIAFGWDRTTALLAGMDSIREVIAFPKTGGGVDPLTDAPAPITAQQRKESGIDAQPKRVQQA
The experiment in a line: Assay for Asp RNA synthetase-1 from Mycobacterium tuberculosis. In kind it is functional. The settings on record: 30 µM.

Test [4] deals with AMP-activated protein kinase, AMPK (Homo sapiens) (UniProt P54646+O43741+P54619+Q9UGJ0+Q9Y478+Q13131+Q9UGI9). The experiment in a line: AMP-dependent Kinase enzyme assay. An in vitro enzyme assay that detects ADP turnover that is directly proportional to AMPK activity. This uses naive AMPK that is activated during the assay with MK-8722. In kind it is functional. The settings on record: 30 µM.

Test [5] concerns the target Sialic acid-binding Ig-like lectin 9 (Homo sapiens) (UniProt Q9Y336). The test can be described thus: Hs-Siglec9 ALPHAscreen SOP 20170721. The conditions noted are these: 10 µM. In general terms: Bead proximity is the source of the signal in Alpha formats.
For a further test, the system named is Trypanosoma cruzi. The experiment in a line: Trypanosoma cruzi phosphomannomutase and mannose-1-phosphate guanylyltransferase assay. Type of test: functional. The settings on record: 10 µM.
The target of test [6] is T3, Arginase-2, mitochondrial (Homo sapiens) (UniProt P78540).
T3 sequence (whole entry): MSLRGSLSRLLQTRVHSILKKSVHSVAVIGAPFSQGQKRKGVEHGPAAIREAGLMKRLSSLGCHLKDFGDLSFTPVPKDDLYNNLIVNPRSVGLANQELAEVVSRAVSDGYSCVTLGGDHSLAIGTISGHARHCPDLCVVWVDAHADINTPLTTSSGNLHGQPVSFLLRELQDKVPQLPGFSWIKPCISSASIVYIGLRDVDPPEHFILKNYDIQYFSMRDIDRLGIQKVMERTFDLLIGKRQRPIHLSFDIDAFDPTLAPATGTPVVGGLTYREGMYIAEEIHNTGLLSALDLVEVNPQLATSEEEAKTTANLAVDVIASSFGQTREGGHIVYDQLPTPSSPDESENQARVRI
The test can be described thus: in vitro enzyme assay to detect the production of urea directly proportional to the activity of Arginase II. Also: in the data most compounds retested in dose-response had high values. The conditions noted are these: 33.3 µM. In kind it is functional.

Test [7] deals with T4, Proteasome subunit beta (Trypanosoma cruzi) (UniProt O96673).
T4 sequence (whole entry): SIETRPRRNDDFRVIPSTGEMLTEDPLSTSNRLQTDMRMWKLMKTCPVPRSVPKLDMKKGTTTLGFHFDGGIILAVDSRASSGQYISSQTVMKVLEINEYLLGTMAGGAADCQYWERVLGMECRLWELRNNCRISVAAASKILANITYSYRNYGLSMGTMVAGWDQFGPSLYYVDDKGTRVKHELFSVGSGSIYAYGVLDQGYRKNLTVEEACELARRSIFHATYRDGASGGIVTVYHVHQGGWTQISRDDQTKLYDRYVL
The test can be described thus: Trypanosoma cruzi proteasome chymotrypsin-like activity (TcProtChymo) assay. Also: in the data most compounds retested in dose-response had high values. In kind it is functional. The settings on record: 9.37 µM.

The species entered for a further test is Homo sapiens. The experiment in a line: To identify inhibition of the IFN signalling (Jak-Stat) pathway via expression of an eGFP reporter gene under the control of an IFN-stimulated response element (ISRE) containing MxA promoter. In kind it is functional. The settings on record: 30 µM. (Reporter assays use an easily measured gene product as a stand-in for the process of interest.)

Test [8] deals with Shiga toxin 2 (Escherichia coli O157:H7) (UniProt P09385+P09386). The experiment in a line: E. coli 0.157:H7 Shiga Toxin SOP - stx2 screening assay. Type of test: functional. The settings on record: 30 µM.
Test [9] concerns the target T5, Tyrosyl-tRNA synthetase, putative (Trypanosoma cruzi (strain CL Brener)) (UniProt Q4DSP6).
T5 sequence (whole entry): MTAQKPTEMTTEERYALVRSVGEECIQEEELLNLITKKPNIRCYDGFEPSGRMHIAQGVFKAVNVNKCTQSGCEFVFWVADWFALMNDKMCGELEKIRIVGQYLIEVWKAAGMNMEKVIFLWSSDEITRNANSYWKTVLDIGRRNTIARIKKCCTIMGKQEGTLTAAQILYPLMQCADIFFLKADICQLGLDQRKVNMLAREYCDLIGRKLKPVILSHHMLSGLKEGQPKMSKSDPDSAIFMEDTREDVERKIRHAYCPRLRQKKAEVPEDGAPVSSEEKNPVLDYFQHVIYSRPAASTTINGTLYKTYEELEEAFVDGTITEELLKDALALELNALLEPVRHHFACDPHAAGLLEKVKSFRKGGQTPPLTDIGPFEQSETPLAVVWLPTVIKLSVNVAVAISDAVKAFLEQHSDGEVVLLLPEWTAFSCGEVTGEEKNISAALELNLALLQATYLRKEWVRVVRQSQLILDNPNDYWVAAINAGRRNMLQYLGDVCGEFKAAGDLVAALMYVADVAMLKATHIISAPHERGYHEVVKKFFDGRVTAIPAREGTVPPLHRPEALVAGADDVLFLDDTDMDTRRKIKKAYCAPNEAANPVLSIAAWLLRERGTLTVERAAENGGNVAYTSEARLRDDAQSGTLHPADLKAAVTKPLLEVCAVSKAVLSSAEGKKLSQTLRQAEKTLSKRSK
The test can be described thus: Trypanosoma cruzi tyrosyl tRNA synthetase (TcYRS) _High Tyrosine SOP. Also: in the data most compounds retested in dose-response had high values. Type of test: functional. The conditions noted are these: 30 µM.

For test [10], the target named is T5, Tyrosyl-tRNA synthetase, putative (Trypanosoma cruzi (strain CL Brener)). The experiment in a line: Trypanosoma cruzi tyrosyl tRNA synthetase (TcYRS) SOP. In kind it is functional. The conditions noted are these: 30 µM.
Test [11] deals with Chromo domain-containing protein 1 (Saccharomyces cerevisiae (strain ATCC 204508 / S288c) (Baker's yeast)) (UniProt P32657). The test can be described thus: ScCHD-1 Enzyme Inhibition Assay. Also: in the data most compounds retested in dose-response had high values. Type of test: functional. The settings on record: 30 µM.

For some assays here: Entries with a potency or affinity are not part of this list.

Protein translocase subunit SecA (Escherichia coli (strain K12)), sequence (P10408 whole entry): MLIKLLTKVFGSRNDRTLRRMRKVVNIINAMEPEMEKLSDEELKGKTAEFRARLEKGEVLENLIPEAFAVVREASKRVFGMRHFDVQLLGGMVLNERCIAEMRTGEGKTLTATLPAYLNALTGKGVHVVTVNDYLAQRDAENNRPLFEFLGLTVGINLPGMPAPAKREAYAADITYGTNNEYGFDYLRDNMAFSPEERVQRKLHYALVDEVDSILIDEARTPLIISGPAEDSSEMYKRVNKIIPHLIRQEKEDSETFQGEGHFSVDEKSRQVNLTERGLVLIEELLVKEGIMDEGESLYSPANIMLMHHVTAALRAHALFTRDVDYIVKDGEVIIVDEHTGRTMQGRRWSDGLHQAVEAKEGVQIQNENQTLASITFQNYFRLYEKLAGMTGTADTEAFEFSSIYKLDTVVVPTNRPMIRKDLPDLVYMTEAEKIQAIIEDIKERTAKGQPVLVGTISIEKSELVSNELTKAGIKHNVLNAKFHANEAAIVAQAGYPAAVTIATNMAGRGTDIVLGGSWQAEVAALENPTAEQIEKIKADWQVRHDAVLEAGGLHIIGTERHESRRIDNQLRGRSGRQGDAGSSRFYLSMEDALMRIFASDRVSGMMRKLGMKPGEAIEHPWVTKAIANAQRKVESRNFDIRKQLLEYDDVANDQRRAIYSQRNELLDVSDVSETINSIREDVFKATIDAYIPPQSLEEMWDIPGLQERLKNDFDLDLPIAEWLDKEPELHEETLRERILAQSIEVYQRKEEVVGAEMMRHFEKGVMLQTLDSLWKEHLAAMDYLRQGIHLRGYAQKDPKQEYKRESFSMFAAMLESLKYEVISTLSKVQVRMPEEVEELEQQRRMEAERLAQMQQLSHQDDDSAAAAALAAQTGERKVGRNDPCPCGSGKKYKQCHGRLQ
Sialic acid-binding Ig-like lectin 9 (Homo sapiens), sequence (Q9Y336 whole entry): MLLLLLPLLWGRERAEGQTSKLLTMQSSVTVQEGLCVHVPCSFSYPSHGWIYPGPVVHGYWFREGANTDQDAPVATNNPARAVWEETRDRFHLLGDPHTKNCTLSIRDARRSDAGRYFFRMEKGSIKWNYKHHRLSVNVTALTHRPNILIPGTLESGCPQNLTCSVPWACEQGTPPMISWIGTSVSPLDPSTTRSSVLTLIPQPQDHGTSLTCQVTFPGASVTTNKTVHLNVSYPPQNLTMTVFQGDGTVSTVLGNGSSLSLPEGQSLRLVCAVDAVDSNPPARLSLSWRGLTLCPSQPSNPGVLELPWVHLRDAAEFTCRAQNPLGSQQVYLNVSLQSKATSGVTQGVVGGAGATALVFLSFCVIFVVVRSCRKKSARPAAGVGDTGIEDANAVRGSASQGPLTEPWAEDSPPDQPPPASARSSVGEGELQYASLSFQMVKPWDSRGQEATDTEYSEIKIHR
Chromo domain-containing protein 1 (Saccharomyces cerevisiae (strain ATCC 204508 / S288c) (Baker's yeast)), sequence (P32657 whole entry, the tested form may be a part): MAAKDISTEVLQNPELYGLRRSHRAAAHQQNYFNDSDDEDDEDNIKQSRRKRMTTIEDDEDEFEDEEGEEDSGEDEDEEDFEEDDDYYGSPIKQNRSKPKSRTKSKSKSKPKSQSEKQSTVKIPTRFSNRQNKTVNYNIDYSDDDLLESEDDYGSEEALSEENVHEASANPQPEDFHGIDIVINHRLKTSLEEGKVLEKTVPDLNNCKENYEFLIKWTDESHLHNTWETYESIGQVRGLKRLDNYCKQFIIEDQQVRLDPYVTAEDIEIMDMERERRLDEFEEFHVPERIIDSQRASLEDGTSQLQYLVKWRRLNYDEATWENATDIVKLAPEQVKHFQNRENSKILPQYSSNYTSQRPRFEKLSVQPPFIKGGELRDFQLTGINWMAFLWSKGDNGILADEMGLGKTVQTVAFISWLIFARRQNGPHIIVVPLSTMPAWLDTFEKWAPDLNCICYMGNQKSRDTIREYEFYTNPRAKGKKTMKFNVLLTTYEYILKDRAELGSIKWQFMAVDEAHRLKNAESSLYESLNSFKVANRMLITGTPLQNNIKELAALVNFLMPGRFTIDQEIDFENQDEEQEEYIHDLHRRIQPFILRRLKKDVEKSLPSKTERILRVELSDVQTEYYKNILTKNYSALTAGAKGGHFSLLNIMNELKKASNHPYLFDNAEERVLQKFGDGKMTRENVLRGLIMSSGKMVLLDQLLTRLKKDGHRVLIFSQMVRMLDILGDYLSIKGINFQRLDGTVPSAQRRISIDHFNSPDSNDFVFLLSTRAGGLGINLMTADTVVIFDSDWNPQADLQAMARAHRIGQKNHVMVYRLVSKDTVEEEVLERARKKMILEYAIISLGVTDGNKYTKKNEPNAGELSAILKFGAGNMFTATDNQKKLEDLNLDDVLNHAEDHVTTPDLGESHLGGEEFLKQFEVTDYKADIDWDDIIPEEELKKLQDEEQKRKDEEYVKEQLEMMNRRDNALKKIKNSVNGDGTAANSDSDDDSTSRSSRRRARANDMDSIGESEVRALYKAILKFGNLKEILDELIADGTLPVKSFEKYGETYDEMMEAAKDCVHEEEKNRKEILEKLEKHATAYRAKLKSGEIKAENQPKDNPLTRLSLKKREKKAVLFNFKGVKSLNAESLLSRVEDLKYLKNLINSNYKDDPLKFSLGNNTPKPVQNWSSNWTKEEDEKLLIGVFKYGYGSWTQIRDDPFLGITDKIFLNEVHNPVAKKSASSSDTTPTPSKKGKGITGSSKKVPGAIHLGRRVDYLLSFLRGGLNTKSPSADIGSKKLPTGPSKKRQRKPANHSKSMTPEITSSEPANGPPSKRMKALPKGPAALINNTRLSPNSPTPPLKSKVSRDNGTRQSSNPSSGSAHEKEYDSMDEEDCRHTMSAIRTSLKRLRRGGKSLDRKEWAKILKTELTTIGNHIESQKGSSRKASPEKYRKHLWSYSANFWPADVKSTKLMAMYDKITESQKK

For the compound `O=C(Cc1ccccc1)N1CCN(Cc2noc(C3CC3)n2)CC1`, the Percent Effect was -1.81% in [1]; 11.4% in [2]; -2.26% in test [3]; 0.817% in test [4]; 1.57% in test [5]; -4.62% with Trypanosoma cruzi. Also, the Percent Effect in [6] was -3.23%; in test [7] it was 12.9%; in the test listed under Homo sapiens, -5.12%; in test [8], 0.476%; in test [9] it was 7.29%; in test [10] it was 15.2%. For the same compound, in test [11], the Percent Effect is -22.4%.
For `CN(C)C(=O)CN1C[C@@H]2CC[C@H](C1)N(C(=O)Cc1ccccc1Cl)C2`, the Percent Effect in [1] is -7.08%; in test [2] it was -8.22%; in test [3], 1.5%; in test [4] it was 3.48%; in test [5] it was -0.0171%; in the test with Trypanosoma cruzi it was -5.16%. For the same compound, the Percent Effect was 0.798% in test [6]; 9.16% in test [7]; -4.89% in the test filed under Homo sapiens; -30.4% in test [8]; 0% in test [9]; -23.5% in test [10]. For the same compound, the Percent Effect in test [11] is -1.84%.
With `O=C(Cc1ccc(F)cc1)N1CCN(CC(O)C2CC2)CC1` (stereo not given), the Percent Effect was -9.94% in [1]; 5.48% in test [2]; 0.575% in [3]; 0.569% in [4]; -4.1% in test [5]; -5.09% in the test on Trypanosoma cruzi. The Percent Effect in [6] is -3.64%; in [7], 6.74%; in the test listed under Homo sapiens, 10.6%; in [8], 7.07%; in test [9] it was 3.23%; in test [10], 10%. The Percent Effect in test [11] is -5.88%.
For `COc1cc(CNCC(O)c2ccc(F)c(F)c2)cc2c1OCO2` (stereo not given), the Percent Effect was -2.52% in [1]; 13.5% in test [2]; 1.66% in test [3]; 1.05% in [4]; 3.77% in [5]; -6.41% with Trypanosoma cruzi. In addition, the Percent Effect in test [6] was 0.185%; in test [7], 18.1%; in the test listed under Homo sapiens it was 17.8%; in test [8], -9.43%; in test [9], 7.92%; in test [10] it was 13.4%. In [11], the Percent Effect was -5.65%.
In the case of `CCN1CCC2(COCc3cnc(NCC4CC4)nc32)C1` (stereo not given), the Percent Effect in test [1] is 1.53%; in test [2] it was 0%; in test [3] it was 0.296%; in [4], -4.7%; in [5], 2.85%; in the test with Trypanosoma cruzi it was 5.95%. The Percent Effect in test [6] was -2%; in [7], 3.68%; in the test filed under Homo sapiens it was 18.1%; in test [8] it was -28.9%; in test [9] it was 0%; in test [10], 8.64%. For the same compound, the Percent Effect in test [11] was -0.871%.

The record behind these values is ChEMBL document CHEMBL3988442, “University of Dundee, Small-Polar-MMV Screening Library” (2021).
